Twelve molecules from PubChem BioAssay (NCATS) can be followed below.

Assay [1] can be described thus: qHTS of pediatric cancer cell lines to identify multiple opportunities for drug repurposing: Confirmatory screen for SK-N-SH cells (AID 1347129).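 Further: cells exposed to compound for 48 h before viability read; nearly all actives have a fitted effect of over 60% in size.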 Further: potency means the concentration at half of the fitted maximal effect. A digest of the protocol: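 Cells (500-1,000/well) in growth media were settled 5 h at 37 degrees C, then given compounds for 48 h. Viability was read as CellTiter-Glo luminescence. Primary runs used MIPE at 11 points (0.78 nM-46 µM) and NPC at 8 points (0.59 nM-46 µM); follow-ups used 11 points.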
For orientation: In qHTS, concentration-response curves come from the screen itself.

The target in assay [2] is N-terminal Xaa-Pro-Lys N-methyltransferase 1 (Homo sapiens) (UniProt Q9BV86). Description: qHTS Assay for Inhibitors of N-terminal methyltransferase 1 (NTMT1): LOPAC validation of the NTMT1 SAHH-coupled ThioGlo3 Assay (AID 1347143). Further: nearly all actives have a fitted effect of over 70% in size. Further: potency means the concentration at half of the fitted maximal effect. In outline:
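Fluorescence read-out (excitation 340nm, emission 450nm) of SAH-derived thiol, measured via SAHH coupling and ThioGlo3, taken immediately and after a 30 min room-temperature reaction, then normalized to the background read. Enzyme: NTMT1 at 125nM; cofactor SAM 100uM in the added reagent.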

In assay [3] the test system is Zika virus NS2B-NS3 protease (unlinked). Description: Optimization of GU AMC qHTS for Zika virus inhibitors: Unlinked NS2B-NS3 protease assay (AID 1347151). Further: nearly all actives have a fitted effect of over 80% in size. Further: potency means the concentration at half of the fitted maximal effect. In outline:
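Unlinked protease (25 nM final); buffer 10 mM Tris-HCl pH 8.0 + 0.01% Tween 20; AMC substrate; 15 min RT, dark; Δfluorescence normalized to no-inhibitor/no-enzyme controls; 4-parameter Hill fit.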

Assay [4] deals with Zika virus NS2B-NS3 protease. Description: Primary screen GU AMC qHTS for Zika virus inhibitors (AID 1347154). Further: nearly all actives have a fitted effect of over 70% in size. Further: potency means the concentration at half of the fitted maximal effect. A digest of the protocol:
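Unlinked Zika NS2B hydrophilic domain/NS3 protease domain noncovalent complex (25 nM final) in 10 mM Tris-HCl pH 8.0, 0.01% Tween 20, with AMC peptide substrate. Fluorescence (ex 340, em 450 nm) change over 15 min, room temperature; percent inhibition fitted to 4-parameter Hill equation.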

Another assay has as its target Furin (Homo sapiens) (UniProt P09958). The assay can be described thus: Furin counterscreen qHTS for Zika virus inhibitors (AID 1347149). Further: nearly all actives have a fitted effect of over 70% in size. Further: potency means the concentration at half of the fitted maximal effect. A digest of the protocol: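 Fluorogenic cleavage of BOC-RVRR-AMC (2 microM final, Km ~15 µM) was monitored (ex 340, em 450 nm) at 37C after 15 min RT preincubation of 5 nM furin with compounds in HEPES pH 7.0 buffer with CaCl2 and Triton X-100. Percent inhibition was fitted to a 4-parameter Hill curve.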
On the technique in general: The purpose of a counterscreen is to sort out artefacts and off-target activity.

Assay [5] in a line: ZIKV-mCherry secondary qHTS for Zika virus inhibitors (AID 1347158). Further: potency means the concentration at half of the fitted maximal effect. In outline: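 Vero cells (5,000/well) were given compound, then infected with ZIKV-mCherry at MOI 1 for 48–72 h at 37 °C. After PFA fixation and Hoechst staining, imaging gave percent mCherry-positive cells. The positivity threshold was RFU above 450, 3 SD over negative controls.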
Assay [6] relates to Zika virus NS2B-NS3 protease (unlinked complex). The assay can be described thus: Primary screen GU Rhodamine qHTS for Zika virus inhibitors: Unlinked NS2B-NS3 protease assay (AID 1347159). Further: nearly all actives have a fitted effect of over 60% in size. Further: potency means the concentration at half of the fitted maximal effect. In outline:
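Percent inhibition derives from the 15-min fluorescence change (ex 480, em 540 nm), normalized to no-enzyme and no-inhibitor wells. Reactions contained 25 nM NS2B-NS3 complex and 1.5 microM substrate in 10 mM Tris-HCl pH 8.0.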

Assay [7] deals with Zika virus NS2B-NS3 protease (linked construct). Description: Primary screen NINDS Rhodamine qHTS for Zika virus inhibitors (AID 1347160). Further: nearly all actives have a fitted effect of over 55% in size. In outline:
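In 10 mM Tris-HCl pH 8.0 containing 0.01% Tween 20, linked NS2B-NS3 protease (25 nM final) is exposed to test compounds for 15 min. Cleavage of 1.5 microM Rhodamine110 substrate is tracked by fluorescence over 15 min.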

Assay [8] concerns Zika virus NS2B-NS3 protease (linked). Description: 384 well plate NINDS AMC confirmatory qHTS for Zika virus inhibitors (AID 1347163). Further: nearly all actives have a fitted effect of over 50% in size. Further: potency means the concentration at half of the fitted maximal effect. A digest of the protocol: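 Linked NS2B-NS3 protease (final 5 nM, 30 nM or 60 nM) was preincubated with compounds (final up to 1 mM) for ~15 minutes. Ac-VKTGKR-AMC substrate (final 30 microM) then reacted for 25 minutes at room temperature in the dark. Fluorescence (ex 355/em 460 nm) was normalized to no-enzyme and no-inhibitor controls.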

A short description of assay [9]: Vero cells viability qHTS for Zika virus inhibitors (AID 1347167). Further: potency means the concentration at half of the fitted maximal effect. In outline: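 Counter-screen for cytotoxicity of hits from NS2B-NS3 protease qHTS. Overnight-attached cells (2.5 x 10^5 cells/mL, DMEM/4% FBS) were dosed in titration, incubated 24 to 48 hours, then assayed by CellTiter Glo.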
The nature of assay [10]: Tertiary RLuc qRT-PCR qHTS assay for Zika virus inhibitors (AID 1347169). Further: nearly all actives have a fitted effect of over 55% in size. Further: potency means the concentration at half of the fitted maximal effect. A digest of the protocol:
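Vero, 1,000 cells/well, o/n 37 C; cpd pinned in DMSO; ZIKV-RLuc Cambodian, MOI 1-2, 48-72 h 37 C; live-cell RLuc substrate, lum read at 1-1.5 h.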
A general note: Real-time PCR tracks product formation cycle by cycle.

Assay [11] can be described thus: qHTS to identify inhibitors of the type 1 interferon - major histocompatibility complex class I in skeletal muscle: primary screen against the NCATS LOPAC collection (AID 1347405).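 Further: lytic HiBiT luminescence reporting HLA-B protein level.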 A digest of the protocol:
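CRISPR-engineered immortalized human myoblasts (C25cl48) with HiBiT fused to endogenous HLA-B*08:01, stimulated with 4 ng/ml IFN-beta. LOPAC compounds tested as a 7-point 1:4.3 titration (top 46 uM final), 24 h at 37 C; lytic HiBiT luminescence read.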

Assay [12] is described as follows: qHTS for inhibitors of adenylyl cyclases using a fission yeast platform: a pilot screen against the NCATS LOPAC library (AID 1347410). In outline:
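Fission yeast qHTS: CHP2027 cells (AC9-GNAS-PDE4D2, fbp1-GFP), 5x10^6 cells/mL working density, EMM + His/Lys/Ura; LOPAC at up to 57 µM final; 18 h dark, 30C; GFP by laser cytometry. DPI positive control, DMSO vehicle.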

A short description of assay [13]: qHTS to identify inhibitors of the type 1 interferon - major histocompatibility complex class I in skeletal muscle: primary screen against the NCATS Pharmaceutical Collection (AID 1347407). Further: potency means the concentration at half of the fitted maximal effect. In outline: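 Luminescence from HiBiT-tagged endogenous HLA-B*08:01 served as the read-out of IFN-beta-induced MHC class I in CRISPR-engineered C25cl48 myoblasts. Cells received 4 ng/ml IFN-beta plus compound (high final 46 uM, […]) for 24 h.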

The test system of assay [14] is Zika virus NS2B-NS3 protease (linked construct). The assay can be described thus: Confirmatory screen NINDS AMC qHTS for Zika virus inhibitors (AID 1347152). Further: nearly all actives have a fitted effect of over 70% in size. Further: potency means the concentration at half of the fitted maximal effect. In outline:
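Enzyme (1 nM, linked construct) was preincubated with compound for 15 minutes at room temperature in 10 mM Tris-HCl pH 8.0 with 0.01% Tween 20. Bz-Nle-Lys-Arg-Arg-AMC was then added to 10 microM, and AMC fluorescence was recorded immediately and after 15 minutes.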

Assay [15] concerns Zika virus NS2B-NS3 protease (unlinked complex). The assay can be described thus: Confirmatory screen GU AMC qHTS for Zika virus inhibitors (AID 1347153). Further: nearly all actives have a fitted effect of over 70% in size. In outline: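 Compounds were preincubated 15 min at room temperature with 25 nM noncovalent NS2B-NS3 protease at pH 8.0; AMC substrate added at 10 microM and 15-min fluorescence gain (340/450 nm) converted to percent inhibition, fitted 4-parameter.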

Assay [16] can be described thus: Confirmatory screen NINDS Rhodamine qHTS for Zika virus inhibitors (AID 1347161). Further: nearly all actives have a fitted effect of over 60% in size. Further: potency means the concentration at half of the fitted maximal effect. In outline:
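Each compound, titrated, sat 15 min with 25 nM linked protease before 1.5 microM Rhodamine110 substrate went in. Fluorescence gain over the next 15 min, in pH 8.0 Tris with Tween 20, gave Hill-fitted curves.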

For assay [17], the system named is Zika virus NS2B-NS3 protease (linked construct). Description: 384 well plate NINDS Rhodamine confirmatory qHTS for Zika virus inhibitors (AID 1347164).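 Further: fluorescence from protease cleavage of Ac-LKRR-rhodamine 110 substrate; potency means the concentration at half of the fitted maximal effect; nearly all actives have a fitted effect of over 65% in size.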 A digest of the protocol:
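Enzyme (final 5/30/60 nM) + cpd (DMSO), ~15 min; add Ac-LKRR-Rd 10 microM final; 25 min RT, dark; FI ex 485/em 538; normalized to no-enzyme, no-inhibitor ctrls; aprotinin intraplate ctrl.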

Molecules are shown by their SMILES. Several values for one entry are separate records, joined by “and”; a condition that tells them apart may be missing. Equal values may be shown once. Unmarked numbers belong to inactive results. Records with an inconclusive call do not appear. Activity calls are given as the source filed them. The call rests on the fitted dose curve; in most records, active means well fitted curve in the direction sought with a large enough effect; inconclusive means small, poorly fitted or top-dose-only effect, or another doubt; inactive means no such curve, though single readings can be large; an effect the other way counts as inactive or inconclusive.

Chain of N-terminal Xaa-Pro-Lys N-methyltransferase 1 (Homo sapiens) (Q9BV86 whole entry, looked up): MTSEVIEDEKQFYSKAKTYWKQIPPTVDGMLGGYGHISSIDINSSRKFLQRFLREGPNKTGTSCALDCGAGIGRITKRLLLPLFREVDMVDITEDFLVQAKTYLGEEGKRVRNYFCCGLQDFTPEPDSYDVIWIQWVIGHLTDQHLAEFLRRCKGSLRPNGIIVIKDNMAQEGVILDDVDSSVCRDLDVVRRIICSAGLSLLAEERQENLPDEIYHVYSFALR
Chain of Furin (Homo sapiens) (P09958 whole entry, looked up): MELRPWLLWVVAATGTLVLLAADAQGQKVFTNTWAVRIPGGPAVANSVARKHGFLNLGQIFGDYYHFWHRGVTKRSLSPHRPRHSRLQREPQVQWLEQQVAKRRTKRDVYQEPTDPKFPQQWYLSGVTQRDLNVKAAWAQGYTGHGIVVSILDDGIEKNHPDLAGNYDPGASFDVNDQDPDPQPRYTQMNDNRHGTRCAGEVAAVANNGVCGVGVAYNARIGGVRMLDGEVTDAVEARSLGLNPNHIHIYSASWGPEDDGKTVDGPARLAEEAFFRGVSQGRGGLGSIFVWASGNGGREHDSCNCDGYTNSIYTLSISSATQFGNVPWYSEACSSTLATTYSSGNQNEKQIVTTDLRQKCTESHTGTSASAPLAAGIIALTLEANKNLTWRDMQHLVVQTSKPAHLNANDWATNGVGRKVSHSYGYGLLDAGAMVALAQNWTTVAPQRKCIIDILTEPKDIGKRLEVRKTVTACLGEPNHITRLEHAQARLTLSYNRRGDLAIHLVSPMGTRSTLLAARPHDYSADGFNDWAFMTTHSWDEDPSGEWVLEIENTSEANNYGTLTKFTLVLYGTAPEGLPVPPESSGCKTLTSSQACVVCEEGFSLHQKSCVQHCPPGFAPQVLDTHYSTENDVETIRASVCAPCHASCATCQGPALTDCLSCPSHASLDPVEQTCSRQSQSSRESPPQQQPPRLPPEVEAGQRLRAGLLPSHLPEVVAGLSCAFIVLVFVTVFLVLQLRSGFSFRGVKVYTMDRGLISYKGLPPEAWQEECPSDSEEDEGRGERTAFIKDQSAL

Turning to `CCN(CC)C(=S)SSC(=S)N(CC)CC`, the Potency result in [1], in assay [3] and in assay [4] was “inactive” in each case. The Potency in assay [2] was 4.47 µM (active).
For the molecule `Cc1nc(Nc2ncc(C(=O)Nc3c(C)cccc3Cl)s2)cc(N2CCN(CCO)CC2)n1`, the Potency was 4.18 µM (active) in assay [1]; 50.1 µM (active) in the assay with Furin (Homo sapiens); 398 µM (active) in [3]; 282 µM (active) in [9]; 0.224 µM (active) in assay [10]. The Potency entry in assay [4], in assay [5], in assay [6], in [7] and in assay [8] was “inactive” each time.
For `Cc1ccc(Nc2nccc(N(C)c3ccc4c(C)n(C)nc4c3)n2)cc1S(N)(=O)=O`, the Potency in assay [1] is 18.7 µM (active). Also, the Potency entry in assay [4], in [6] and in assay [7] was “inactive” each time.
As to `O=C1c2c(O)cc(O)cc2OC(c2ccc(O)c(O)c2)C1O` (stereo unspecified), the Potency result in assay [1], in [3] and in assay [11] was “inactive” throughout. Further, in assay [2], the Potency is 25.1 µM (active). In addition, the result in assay [12] was inactive.
Regarding `CC(=O)NC[C@H]1CN(c2ccc(N3CCOCC3)c(F)c2)C(=O)O1`, the Potency entry in [2], in assay [3], in [4], in assay [6], in [7] and in assay [11] was “inactive” throughout. The molecule was classed as inactive in assay [12].
For the molecule `CC(S)C(=O)NCC(=O)O` (stereo unspecified), the Potency result in assay [1], in assay [4] and in [13] was “inactive” throughout.
As to `Oc1ccc(-c2nc(-c3ccc(F)cc3)c(-c3ccncc3)[nH]2)cc1`, the values for the Potency in assay [1] and in [2] were 5.26 µM (active) and 79.4 µM (active), respectively. Further, the Potency result in assay [14], in assay [15], in assay [4], in assay [16] and in [9] was “inactive” in each case. Further, the call in [12] was inactive.
With `C=C(c1ccc(C(=O)O)cc1)c1cc2c(cc1C)C(C)(C)CCC2(C)C`, the Potency result (in [1]; in the assay with Furin (Homo sapiens); in assay [13]) was “inactive” in each case. Besides, the Potency in assay [14] was 19.2 µM (active); in assay [15] it was 19.2 µM (active) and 21.5 µM (active); in assay [4], 9.61 µM (active) and 14.4 µM (active); in assay [5] it was 7.08 µM (active); in [6], 3.16 µM (active); in assay [16], 1.96 µM (active) and 2.47 µM (active). The Potency was 22.4 µM (active) in assay [8] and 7.94 µM (active) in assay [17].
Regarding `Cc1c(C(=O)NN2CCCCC2)nn(-c2ccc(Cl)cc2Cl)c1-c1ccc(Cl)cc1`, the Potency result in assay [1], in assay [4] and in assay [13] was “inactive” in each case.
Regarding `COc1cc2c(cc1OC)C1CC(=O)C(CC(C)C)CN1CC2` (stereo unspecified), the Potency result in assay [2], in [14], in [15], in [4], in assay [16] and in assay [9] was “inactive” each time. Further, the Potency result in assay [10] and in [11] was “inactive” each time. Moreover, the Potency in the assay with Furin (Homo sapiens) was 27.1 µM (active). For the same molecule, the outcome in assay [12] was inactive.
For `C[C@]12CCC(=O)C=C1CC[C@@H]1[C@H]2[C@@H](O)C[C@@]2(C)[C@H]1CC[C@]2(O)C(=O)CO`, the Potency entry in assay [1] and in [4] was “inactive” each time.
Consider `CC(C)C[C@H](NC(=O)[C@H](Cc1ccccc1)NC(=O)c1cnccn1)B(O)O`, for which the Potency is 0.0332 µM (active) in assay [1], 0.037 µM (active) in [10] and 0.0745 µM (active) in assay [13]. The Potency entry (in the assay with Furin (Homo sapiens); in assay [3]; in assay [4]; in [6]; in assay [7]; in assay [9]) was “inactive” in each case.
